The list is not random: actives were taken first. Their share in the collection is about 2.3%.
A549 tox-1 – Nrf2 qHTS screen for inhibitors: counterscreen for cytotoxicity; Potency, µM (doses to about 46 µM), for the others: top-dose activity change, negative = cytotoxicity, usual class: inhibitors; hit rate 0.16% among 390,000; A549 ARE-Fluc cells, CellTiter-Fluor viability, 18-24 h; AID 504648, 2011; note: potency is the fitted concentration of half-maximal effect; % is set by controls: 0 for no effect and ±100 for the full control effect
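Cytotoxicity counterscreen: CellTiter-Fluor fluorescence was measured in A549 ARE_Fluc cells after 18-24 h of compound exposure in a concentration series. The subsequent BugLite luminescent read reports ARE-luciferase activity.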
Nrf2 ARE act – qHTS of Nrf2 Activators; AREc32 ARE-luciferase reporter (MCF7-derived line), luminescence, 24 h; Potency, µM (series often up to 46.1 µM), for the others: at the top dose activation, hits mostly activators; hit rate 0.31% among 410,000; AID 624171, 2012; note: potency is the fitted concentration of half-maximal effect; % of control where 0% means no effect; nearly all actives have a fitted effect of over 65% in size
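ARE-driven firefly luciferase activity in AREc32 cells measured after a 24 hr compound exposure at 37 deg C, using Steady-Glo reagent and a 30 min room-temperature hold.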
Nrf2 inh – Nrf2 qHTS screen for inhibitors; A549 ARE-Fluc reporter, luciferase luminescence, 18-24 h; Potency, µM (series often up to 46 µM), for inactives: at the highest dose activity change, negative = inhibition, usual class: inhibitors; hit rate 2.1% among 360,000; note: potency is the fitted concentration of half-maximal effect; % is set by controls: 0 for no effect and ±100 for the full control effect; nearly all actives have a fitted effect of over 60% in size
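Nrf2 activity is the BugLite luminescence, read 15 min after reagent at room temperature, following CellTiter-Fluor cytotoxicity readout (30 min, 37C). Compound titrations were applied for 18-24 h to 5000 A549 ARE_Fluc cells/well in 5% FBS OPTI-MEM.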
IL-2 act – qHTS of IL-2 Activators; activation, % (series mostly up to about 46 µM); IL-2 activation reporter assay, cell-based qHTS; stimulated with anti-CD3/CD4/CD28 beads; in transgenic mouse T cells; AID 652025, 2013; hit rate 0.065% among 360,000; in the data active = activation above about 50%; inconclusive = mostly about 30% to 49%; note: 0% is about no effect
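Quantitative HTS in unstimulated transgenic mouse T cells, with memory T cells as non-tolerant control and PMA/ionomycin as tolerance-bypass control. Compound pretreatment lasted 60 minutes before 18 h bead stimulation; EGFP/DsRed fluorescence read.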
FLuc enzyme inh – Nrf2 qHTS screen for inhibitors: Purified Fluc Biochemical Counterscreen for Hit Validation. shares compounds with Nrf2 inh. purified firefly luciferase, luminescence inhibition. Potency, µM (titrated, usually from 57.5 µM), without a hit: at the highest dose activity change, negative = inhibition, actives largely listed as inhibitors. hit rate 4% among 1,400. AID 720522, 2013; note: potency is the fitted concentration of half-maximal effect; % is set by controls: 0 for no effect and ±100 for the full control effect; nearly all actives have a fitted effect of over 65% in size
Target sequence (P08659 whole entry, looked up): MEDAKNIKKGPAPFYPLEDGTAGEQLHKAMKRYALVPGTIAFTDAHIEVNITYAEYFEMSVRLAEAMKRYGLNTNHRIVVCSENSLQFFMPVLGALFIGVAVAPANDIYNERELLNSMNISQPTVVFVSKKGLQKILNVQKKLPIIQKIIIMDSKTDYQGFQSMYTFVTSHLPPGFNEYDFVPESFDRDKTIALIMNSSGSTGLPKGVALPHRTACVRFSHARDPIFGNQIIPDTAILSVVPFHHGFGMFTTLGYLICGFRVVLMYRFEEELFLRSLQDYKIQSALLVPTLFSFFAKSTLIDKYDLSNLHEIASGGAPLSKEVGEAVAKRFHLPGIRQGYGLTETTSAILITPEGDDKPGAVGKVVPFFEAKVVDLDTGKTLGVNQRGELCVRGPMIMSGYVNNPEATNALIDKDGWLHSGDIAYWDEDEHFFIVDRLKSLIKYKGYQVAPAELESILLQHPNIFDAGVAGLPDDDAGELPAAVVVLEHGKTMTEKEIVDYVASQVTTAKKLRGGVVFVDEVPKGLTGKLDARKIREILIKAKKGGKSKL
A549 tox-2 – Nrf2 qHTS screen for inhibitors: A549 ARE-Fluc Cytotoxicity Counterscreen for Hit Validation; shares compounds with Nrf2 inh; A549 ARE-Fluc cells, cytotoxicity counterscreen; Potency, µM (doses to about 46.1 µM), for inactives: top-dose activity change, negative = cytotoxicity, usual class: inhibitors; hit rate 2% among 1,400;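 note: potency is the fitted concentration of half-maximal effect; cells exposed to compounds for 18 to 24 hours; % is set by controls: 0 for no effect and ±100 for the full control effect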
Nrf2 ARE inh – Nrf2 qHTS screen for inhibitors: Nrf2 A549 ARE-Fluc Confirmation Assay for Hit Validation | shares compounds with Nrf2 inh | A549 ARE-firefly luciferase reporter, luminescence | Potency, µM (highest dose often 46.1 µM), without a hit: at the highest dose activity change, negative = inhibition, hits mostly inhibitors | hit rate 74% among 1,400; note: potency is the fitted concentration of half-maximal effect; % is set by controls: 0 for no effect and ±100 for the full control effect; nearly all actives have a fitted effect of over 65% in size
* = called active by the depositor; ? = inconclusive; . = no result shown; [ ] = remark or other dose. Unless noted, calls come from the whole dose curve; as a rule, active = well fitted curve in the direction sought with a large enough effect; inconclusive = small, poorly fitted or top-dose-only effect, or another doubt; inactive = no such curve, though single readings can be large; an effect the other way counts as inactive or inconclusive.

SMILES	A549 tox-1	Nrf2 ARE act	Nrf2 inh	IL-2 act	FLuc enzyme inh	A549 tox-2	Nrf2 ARE inh
Cc1nc(N2CCCCC2)sc1C(=O)c1cccc([N+](=O)[O-])c1	-14%	3%	2.9µM*	-2	-28%	0%	-20%
Cc1ccc(N2C(=O)c3ccccc3C2=O)c(C)c1	-3%	.	13%	.	.	.	.
CCCn1cc(S(=O)(=O)c2cc(C)ccc2C)c(=O)c2cc(F)c(N3CCCCCC3)cc21	-18%	0%	?	.	.	.	.
Cc1cc2c(=Cc3ccc(N(C)C)cc3)c3ccccc3n2[n+]1C	16µM*	-1%	2.6µM*	3	-22%	?	6.5µM*
Cc1ccc(NS(=O)(=O)c2ccc(C(=O)NC3CCN(Cc4ccccc4)CC3)cc2)cc1	?	5%	5.8µM*	-6	2%	-24%	7.3µM*
COc1ccccc1NC(=O)C1=C(C)Nc2nc(SCc3cc(C)ccc3C)nn2C1c1ccccc1 (stereo not given)	0%	4%	.	.	.	.	.
N=C(c1cccc([N+](=O)[O-])c1)N1CCCCCC1	1%	0%	6%	1	.	.	.
Cn1c(-c2ccccc2)c[n+]2c1-c1ccccc1C2	7%	0%	?	2	-10%	-9%	1.6µM*
Cc1cc(S(=O)(=O)NCc2ccncc2)c(C)cc1Br	-8%	0%	4.1µM*	-6	-1%	-4%	?
O=S(=O)(Nc1cc(Sc2ncn[nH]2)c(O)c2ccccc12)c1ccccc1	?	-3%	?	1	.	.	.
FC(F)(F)c1cccc(-c2nn[nH]n2)c1	-8%	0%	-10%	-2	.	.	.
C=CC[n+]1c(-c2ccc(OC)cc2)csc1NNC(=O)Nc1ccccc1	-7%	4%	15µM*	-1	.	.	.
O=C(O)CCC(=O)Nc1ccc(-c2nc3ccc(C(=O)c4ccccc4)cc3[nH]2)cc1	-7%	4%	6%	0	.	.	.
Oc1ccccc1-c1cc(-c2ccco2)[nH]n1	-18%	?	?	-3	.	.	.
COc1ccc(N2CCN(C(=O)CN3CCN(c4nc(-c5ccc(F)cc5)cs4)CC3)CC2)cc1	?	0%	7.3µM*	-4	-5%	-16%	12µM*
COc1ccc(CNS(=O)(=O)c2cc3c(cc2Cl)N(C(C)=O)CCO3)cc1	-1%	0%	-13%	.	.	.	.
COc1cccc(C(=O)Nc2cc(NC(=O)c3ccco3)ccc2OC)c1	1%	0%	-24%	1	.	.	.
COc1cc(F)c(S(=O)(=O)N2CCN(S(=O)(=O)c3ccc(N)cc3)CC2)c(F)c1	3%	.	-6%	.	.	.	.
CC1Cc2cc(S(=O)(=O)N3CCN(c4ccc(Cl)cc4)CC3)ccc2N1C(=O)C1CC1 (stereo not given)	-15%	-1%	7.3µM*	-5	2%	-12%	8.2µM*
CCCCC(=O)NC(c1ccc(Cl)cc1)c1ccc2cccnc2c1O (stereo not given)	-5%	0%	7%	-1	.	.	.
Cc1cccc(N2CCN(C(=O)C3CCC(CNS(=O)(=O)c4cccs4)CC3)CC2)c1C (stereo not given)	-20%	3%	6.5µM*	0	0%	-17%	8.2µM*
CCOc1ccc(C(=O)CCC(=O)Nc2ccc(C)c(S(=O)(=O)N3CCCCC3)c2)cc1	-1%	3%	?	-2	.	.	.
COc1ccc(CN(Cc2ccco2)c2cnc(S(C)(=O)=O)nc2C(=O)Nc2ccc(C)c(Cl)c2)cc1	15%	1%	14%	.	.	.	.
COc1ccc(NC(=O)C(C)n2nc(-c3ccc(C)c(C)c3)ccc2=O)cc1OC (stereo not given)	-8%	8%	-13%	.	.	.	.
CCOC(=O)c1c(NC(=O)Cn2c(C)nc3ccccc32)sc2c1CCC2	-4%	0%	5.8µM*	-1	1%	-10%	?
SMILES	A549 tox-1	Nrf2 ARE act	Nrf2 inh	IL-2 act	FLuc enzyme inh	A549 tox-2	Nrf2 ARE inh
Cn1c(=O)c2[nH]c(CCCCCCCCc3nc4ccccc4[nH]3)nc2n(C)c1=O	-21%	6%	8.2µM*	-1	0%	-17%	.
Clc1ccc(/C=C/c2ccncc2)cc1Cl	.	.	.	.	0%	-39%	?
COc1ccc(C(=O)N/N=C(\C)c2ccccn2)cc1OC	?	?	5.2µM*	-1	-16%	-47%	.
CC1CC(C)C(=O)C(C(CC2CC(=O)NC(=O)C2)OC(=O)CC(=O)c2ccccc2)C1 (stereo not given)	?	-1%	5.2µM*	0	2%	-19%	0.21µM*
CCOC(=O)O[C@]1(C(=O)COC(=O)CC)CC[C@H]2[C@@H]3CCC4=CC(=O)C=C[C@]4(C)[C@H]3[C@@H](O)C[C@@]21C	-5%	6%	0.058µM*	-1	-1%	-10%	0.058µM*
Cc1csc2nc(COC(=O)c3cccc(NC(=O)c4cccc(Cl)c4)c3)cc(=O)n12	5%	2%	.	.	.	.	.
CC(C)CN(C(=O)COC(=O)C1CC1)c1c(N)n(Cc2ccccc2)c(=O)[nH]c1=O	-12%	0%	20%	-4	.	.	.
COc1cc(C2CC(=O)c3c([nH]c(C(=O)OCCOC(C)C)c3C)C2)cc(OC)c1OC (stereo not given)	?	-1%	4.6µM*	-4	3%	-12%	9.2µM*
Oc1ccc(Cl)cc1C1C=C(c2ccc3c(c2)OCO3)NC(c2ccc(Br)cc2)N1 (stereo not given)	0%	.	8%	.	.	.	.
COc1cccc(-c2cc(C(=O)Nc3cc(C)n(Cc4ccc(Cl)cc4)n3)no2)c1	?	0%	?	-1	-4%	-9%	7.3µM*
C=CCN(c1ccccc1)S(=O)(=O)c1cccc(C(=O)Nc2nc3ccccc3[nH]2)c1	?	5%	2.9µM*	-1	-16%	0%	5.8µM*
CCOC(=O)c1ccc(CNc2ncnc3nc[nH]c23)cc1	-3%	.	?	.	.	.	.
O=[N+]([O-])c1ccc2oc(-c3ccccc3)nc2c1	3%	?	?	0	.	.	.
Cc1cc(NC(=O)c2cc(-c3ccc(F)cc3)on2)nn1Cc1ccc(Cl)cc1	-14%	0%	6.5µM*	.	0%	-10%	2.9µM*

Screens as filed in PubChem.
